We go through 33 compounds from PubChem BioAssay AID1541 (National Center for Advancing Translational Sciences (NCATS), 2009).

Molecules are shown by their SMILES. Records with an inconclusive call do not appear. Entries that show only a call come without a potency. Calls of active or inactive are those of the source. Calls follow the shape of the dose curve; as a rule, active = well fitted activation curve with a large enough effect; inconclusive = small, poorly fitted or top-dose-only effect, or effect the other way; inactive = no such curve, though single readings can be large or run the other way.

Chain of Pyruvate kinase PKLR (Homo sapiens) (P30613 whole entry, looked up): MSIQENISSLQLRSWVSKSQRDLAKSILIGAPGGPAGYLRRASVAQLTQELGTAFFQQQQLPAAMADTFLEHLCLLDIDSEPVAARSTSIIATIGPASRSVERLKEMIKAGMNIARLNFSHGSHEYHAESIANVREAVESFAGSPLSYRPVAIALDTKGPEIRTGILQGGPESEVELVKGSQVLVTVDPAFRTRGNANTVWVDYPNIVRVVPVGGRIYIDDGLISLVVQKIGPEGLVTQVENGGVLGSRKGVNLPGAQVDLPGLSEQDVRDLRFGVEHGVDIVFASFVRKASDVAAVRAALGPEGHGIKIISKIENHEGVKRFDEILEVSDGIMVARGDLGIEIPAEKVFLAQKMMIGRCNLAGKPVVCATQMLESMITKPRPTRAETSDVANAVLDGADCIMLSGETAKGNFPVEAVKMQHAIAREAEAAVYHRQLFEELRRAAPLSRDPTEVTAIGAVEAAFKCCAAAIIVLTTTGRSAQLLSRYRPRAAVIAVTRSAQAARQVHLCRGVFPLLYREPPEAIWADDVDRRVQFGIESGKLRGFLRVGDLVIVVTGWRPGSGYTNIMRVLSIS

The assay has as its target Pyruvate kinase PKLR (Homo sapiens) (UniProt P30613). As to the kind of experiment: Secondary assay for Activators of Human Liver Pyruvate Kinase. To be noted: purified hPK-L, LDH-coupled NADH fluorescence kinetic; series mostly up to 57.5 µM. An excerpt: Confirmatory assay NIH Chemical Genomics Center [NCGC] Matthew G. Vander Heiden, M.D., Ph.D. [Harvard Medical School, 77 Avenue Louis Pasteur, Boston, MA 02115] NCGC Assay Overview: Human pyruvate kinase liver (hPK-L)enzyme was supplied as a highly purified (>95% pure) preparation from Harvard Medical School and a secondary assay was used to evaluate compounds. This assay couples the formation of pyruvate from hPK-R using lactate dehydrogenase (LDH) and NADH. The depletion of NADH is followed in a fluorescent-based kinetic assay that follows the formation of pyruvate to lactate, as catalyzed LDH. Pyruvate kinase substrates, PEP and ADP, were present in the assay at 0.1 mM and 4 mM respectively. In this kinetic assay initial rates were determined by following the fluorescence of NADH depletion.
NCGC Assay Protocol Summary: Three uL of substrate mix (final concentration, 50 mM Tris-Cl pH 8.0, 200 mM KCl, 15 mM MgCl2, 0.1 mM PEP, 4.0 mM ADP, and 0.2 mM NADH) was dispensed into black-solid 1536 well plates. 23 nL of compounds were delivered by a pin tool and 1 uL of enzyme mix (final concentrations, 10 nM hPK-L and 1 uM of LDH) was added. Plates were immediately placed in ViewLux (Perkin Elmer) and NADH fluorescence was determined at 30 second exposure intervals for between 3 and 6 minutes. Data were normalized to the uninhibited and EC100 activation using known activators such as fructose-bis-phosphate.
As to `COc1ccc(Cn2ncc3c4sc(C)cc4n(C)c3c2=O)cc1F`, the Potency result was “inactive”.

In the case of `O=S(=O)(NC1CCC(NS(=O)(=O)c2c(F)cccc2F)CC1)c1ccc2c(c1)OCCO2` (stereo not drawn), the Potency entry is “inactive”.

For `O=S(=O)(c1ccc2c(c1)OCCO2)N1CCN(S(=O)(=O)c2cccc[n+]2[O-])CC1`, the Potency entry is “inactive”.

Regarding `Cn1c2cc(B(O)O)sc2c2cnn(Cc3ccccc3F)c(=O)c21`, the Potency result was “inactive”.

On to `Cn1c2cc(CO)sc2c2cnn(Cc3ccccc3F)c(=O)c21`, for which the Potency was 2240 nM (active).

On to `Cn1c2cc(B(O)O)sc2c2cnn(Cc3c(F)cccc3Cl)c(=O)c21`, for which the Potency result is “inactive”.

In the case of `C[C@H]1CN(S(=O)(=O)c2ccc3c(c2)OCCO3)CCN1S(=O)(=O)c1c(F)cccc1F`, the Potency entry was “inactive”.

For `COc1ccc(S(=O)(=O)N2CCN(S(=O)(=O)c3ccc4c(c3)OCCO4)CC2)cc1`, the Potency result was “inactive”.

`O=S(=O)(c1ccc2c(c1)OCCO2)N1CCN(S(=O)(=O)c2ccccn2)CC1`: the Potency result is “inactive”.

With `O=S(=O)(NC1CCN(S(=O)(=O)c2c(F)cccc2F)C1)c1ccc2c(c1)OCCO2` (stereo not drawn), the Potency entry is “inactive”.

With `Cc1cc2c(s1)c1cnn(Cc3ccccc3F)c(=O)c1n2C`, the Potency is 3520 nM (active).

Regarding `O=S(=O)(c1ccc2ccccc2c1)N1CCN(S(=O)(=O)c2c(F)cccc2F)CC1`, the Potency result is “inactive”.

Regarding `Cc1nc2ccc(S(=O)(=O)N3CCN(S(=O)(=O)c4c(F)cccc4F)CC3)cc2s1`, the Potency entry is “inactive”.

In the case of `CC(=O)c1cc2c(s1)c1cnn(Cc3ccccc3F)c(=O)c1n2C`, the Potency was 794 nM (active).

In the case of `O=S(=O)(NCCCCNS(=O)(=O)c1c(F)cccc1F)c1ccc2c(c1)OCCO2`, the Potency result was “inactive”.

As for `O=C(c1c(F)cccc1F)N1CCN(S(=O)(=O)c2ccc3c(c2)OCCO3)CC1`, the Potency result is “inactive”.

In the case of `COc1cc2c(s1)c1cnn(Cc3ccccc3F)c(=O)c1n2C`, the Potency was 2510 nM (active).

On to `O=S(=O)(c1ccc2c(c1)OCCCO2)N1CCN(S(=O)(=O)c2c(F)cccc2F)CC1`, for which the Potency result was “inactive”.

Turning to `Cc1cc2c(s1)c1cnn(Cc3c(F)cccc3Cl)c(=O)c1n2C`, the Potency entry is “inactive”.

Turning to `Cc1cc2c(s1)c1cnn(Cc3ccc(F)cc3F)c(=O)c1n2C`, the Potency entry is “inactive”.

For the compound `O=C1CN(S(=O)(=O)c2ccc3c(c2)OCCO3)CCN1S(=O)(=O)c1c(F)cccc1F`, the Potency entry was “inactive”.

As to `Cn1ccc2cc(S(=O)(=O)N3CCN(S(=O)(=O)c4c(F)cccc4F)CC3)ccc21`, the Potency entry was “inactive”.

Turning to `Cc1cc2c(s1)c1cnn(Cc3ccccc3)c(=O)c1n2C`, the Potency entry is “inactive”.

`Cc1cc2c(s1)c1c(C)nn(Cc3ccccc3F)c(=O)c1n2C`: the Potency result is “inactive”.

Turning to `O=S(=O)(c1c(F)cccc1F)C1CCN(S(=O)(=O)c2ccc3c(c2)OCCO3)CC1`, the Potency entry is “inactive”.

Consider `Cn1c2ccsc2c2cnn(Cc3ccc(F)cc3)c(=O)c21`, for which the Potency was 17800 nM (active).

With `O=S(=O)(NCC1CN(S(=O)(=O)c2ccc3c(c2)OCCO3)C1)c1c(F)cccc1F`, the Potency result was “inactive”.

For the compound `Cn1c2cc(Br)sc2c2cnn(Cc3c(F)cccc3Cl)c(=O)c21`, the Potency is 7940 nM (active).

As for `Cn1c2cc(Br)sc2c2cnn(Cc3ccc(F)cc3F)c(=O)c21`, the Potency is 2510 nM (active).

Consider `COc1cccc(Cn2ncc3c4sc(B(O)O)cc4n(C)c3c2=O)c1`, for which the Potency result was “inactive”.

Turning to `Cn1c2cc(Br)sc2c2cnn(Cc3c(F)cccc3F)c(=O)c21`, the Potency result was “inactive”.

Turning to `COc1cccc(Cn2ncc3c4sc(Br)cc4n(C)c3c2=O)c1`, the Potency entry was “inactive”.

For the compound `Cc1cc2c(s1)c1cnn(Cc3cccc(Cl)c3)c(=O)c1n2C`, the Potency result was “inactive”.
